Records with an inconclusive call do not appear. Calls of active or inactive are those of the source. Unless noted, calls come from the whole dose curve.
Assays:
[1] = Nuclear factor erythroid 2-related factor 2/antioxidant responsive element (Nrf2/ARE) small molecule agonists: qHTS cell viability counter screen in human keratinocytes (AID 1919968; active = well fitted curve in the direction sought with a large enough effect in the repeat runs; an effect the other way counts as inactive or inconclusive; note: nearly all actives have a fitted effect of over 55% in size; note: potency is the fitted concentration of half-maximal effect)
Method in brief: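 KeratinoSens HaCaT cells, 1,500/well, preincubated 5 h, then exposed to compounds in DMSO for 23 h at 37 C/5% CO2. Viability read as CellTiter-Fluor fluorescence after 1 h, in the same wells as the ARE-luciferase read.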

[2] = target: Gonadotropin-releasing hormone receptor (Homo sapiens) (UniProt P30968); assay: Human gonadotropin-releasing hormone receptor (GnRHR) small molecule agonists, calcium flux assay in GnRHR-HEK293 cells (AID 1920063); note: nearly all actives have a fitted effect of over 35% in size
Chain of Gonadotropin-releasing hormone receptor (Homo sapiens) (P30968 whole entry, looked up): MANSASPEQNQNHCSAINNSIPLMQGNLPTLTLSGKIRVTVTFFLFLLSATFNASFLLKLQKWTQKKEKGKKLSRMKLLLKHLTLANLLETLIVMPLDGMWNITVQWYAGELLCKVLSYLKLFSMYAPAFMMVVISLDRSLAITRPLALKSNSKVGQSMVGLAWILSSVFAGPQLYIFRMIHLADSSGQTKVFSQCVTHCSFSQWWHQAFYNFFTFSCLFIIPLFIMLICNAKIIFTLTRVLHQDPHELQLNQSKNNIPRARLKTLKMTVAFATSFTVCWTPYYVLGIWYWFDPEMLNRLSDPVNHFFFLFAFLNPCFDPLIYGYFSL
Method in brief: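 HEK293 cells stably expressing human GnRHR were dye-loaded for 1 h at 37 C. Compound was added in agonist mode and fluorescence (Ex/Em 480/540) recorded kinetically for 3 min. Fifteen concentrations, triplicates.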

[3] = target: KiSS-1 receptor (Homo sapiens) (UniProt Q969F8); assay: Human kisspeptin (KISS1R) small molecule agonists, calcium flux assay in KISS1R-HEK293 cells (AID 1920064; active = well fitted curve in the direction sought with a large enough effect in the repeat runs; an effect the other way counts as inactive or inconclusive)
Chain of KiSS-1 receptor (Homo sapiens) (Q969F8 whole entry, looked up): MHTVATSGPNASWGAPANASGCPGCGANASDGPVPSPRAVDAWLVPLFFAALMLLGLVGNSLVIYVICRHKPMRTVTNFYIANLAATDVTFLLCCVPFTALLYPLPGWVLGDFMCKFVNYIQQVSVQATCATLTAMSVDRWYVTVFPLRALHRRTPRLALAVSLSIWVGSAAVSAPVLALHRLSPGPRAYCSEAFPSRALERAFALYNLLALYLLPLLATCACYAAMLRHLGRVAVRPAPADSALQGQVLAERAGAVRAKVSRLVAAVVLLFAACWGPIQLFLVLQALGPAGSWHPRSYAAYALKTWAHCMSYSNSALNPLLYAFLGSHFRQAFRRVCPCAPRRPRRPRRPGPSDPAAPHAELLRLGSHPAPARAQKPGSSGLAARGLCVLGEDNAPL
Method in brief: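 HEK293 cells stably expressing human KISS1R were loaded with calcium dye for 1 h at 37 C, then given compound; fluorescence (Ex/Em 480/540) was read kinetically for 3 min. Fifteen concentrations, triplicate.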

[4] = G protein-coupled receptor (GPCR) small molecule agonists, calcium flux assay: HEK293 wild type cell line counter screen (AID 1920065)
Method in brief: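 Wild-type HEK293 cells plated 18 h, loaded with calcium dye 1 h at 37 C, then compounds added in agonist mode (ATP as positive control). Kinetic fluorescence Ex/Em 480/540 recorded 3 min at 1 sec intervals; 15 concentrations, triplicate.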

[5] = p53 small molecule agonists, cell-based qHTS assay with rat liver microsomes: qHTS cell viability counter screen (AID 1963580); note: nearly all actives have a fitted effect of over 45% in size
Method in brief: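 Viability is assessed in parallel with the p53 reporter read: HCT-116 p53RE-bla cells receive compounds plus rat microsomes and NADPH (0.5 mg/mL final apiece), incubate 16 h at 37 C, and then CellTiter-Glo luminescence is recorded.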

[6] = p53 small molecule agonists, cell-based qHTS assay: qHTS cell viability counter screen (AID 1963581); note: nearly all actives have a fitted effect of over 45% in size
Method in brief: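 p53RE-bla HCT-116 cells, compounds added 5 h after plating and incubated 16 h at 37 C. Cytotoxicity measured in the same wells as intracellular ATP by CellTiter-Glo luminescence after 30 min at room temperature.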

[7] = target: 5-hydroxytryptamine receptor 2A (Homo sapiens) (UniProt P28223); assay: 5-hydroxytryptamine receptor 2A (HTR2A) small molecule antagonists, cell-based qHTS assay (AID 1963586); note: nearly all actives have a fitted effect of over 45% in size
Chain of 5-hydroxytryptamine receptor 2A (Homo sapiens) (P28223 whole entry, looked up): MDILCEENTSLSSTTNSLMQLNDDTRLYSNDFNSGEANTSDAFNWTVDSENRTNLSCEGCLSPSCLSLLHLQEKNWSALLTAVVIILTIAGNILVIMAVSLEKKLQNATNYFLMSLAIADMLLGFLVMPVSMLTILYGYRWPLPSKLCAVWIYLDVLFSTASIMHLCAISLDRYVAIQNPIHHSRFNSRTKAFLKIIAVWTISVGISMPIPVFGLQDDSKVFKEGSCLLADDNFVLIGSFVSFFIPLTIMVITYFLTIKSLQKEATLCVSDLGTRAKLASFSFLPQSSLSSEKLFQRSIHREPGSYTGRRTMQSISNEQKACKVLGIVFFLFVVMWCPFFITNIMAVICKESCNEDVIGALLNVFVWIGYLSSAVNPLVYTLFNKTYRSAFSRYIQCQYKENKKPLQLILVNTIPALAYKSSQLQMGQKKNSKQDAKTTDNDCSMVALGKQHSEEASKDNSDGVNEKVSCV
Method in brief: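 Antagonist-mode intracellular calcium assay: DOI (4 nM) added after 5 min compound pre-incubation at room temperature to dye-loaded HTR2A-CHO cells. Fluorescence followed for 3 min, sampled every second.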

[8] = target: 5-hydroxytryptamine receptor 2A (Homo sapiens) (UniProt P28223); assay: 5-hydroxytryptamine receptor 2A (HTR2A) small molecule agonists, cell-based qHTS assay (AID 1963587); note: nearly all actives have a fitted effect of over 30% in size
Method in brief: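 CHO cells stably expressing human HTR2A, plated 18 h, loaded with calcium dye 1 h at 37 C. Agonist mode: compounds added and intracellular calcium fluorescence recorded kinetically for 2 min at 1 sec intervals.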

[9] = target: Muscarinic acetylcholine receptor M1 (Homo sapiens) (UniProt P11229); assay: Cholinergic receptor muscarinic 1 (CHRM1) small molecule antagonists, cell-based qHTS assay (AID 1963588); note: nearly all actives have a fitted effect of over 40% in size
Chain of Muscarinic acetylcholine receptor M1 (Homo sapiens) (P11229 whole entry, looked up): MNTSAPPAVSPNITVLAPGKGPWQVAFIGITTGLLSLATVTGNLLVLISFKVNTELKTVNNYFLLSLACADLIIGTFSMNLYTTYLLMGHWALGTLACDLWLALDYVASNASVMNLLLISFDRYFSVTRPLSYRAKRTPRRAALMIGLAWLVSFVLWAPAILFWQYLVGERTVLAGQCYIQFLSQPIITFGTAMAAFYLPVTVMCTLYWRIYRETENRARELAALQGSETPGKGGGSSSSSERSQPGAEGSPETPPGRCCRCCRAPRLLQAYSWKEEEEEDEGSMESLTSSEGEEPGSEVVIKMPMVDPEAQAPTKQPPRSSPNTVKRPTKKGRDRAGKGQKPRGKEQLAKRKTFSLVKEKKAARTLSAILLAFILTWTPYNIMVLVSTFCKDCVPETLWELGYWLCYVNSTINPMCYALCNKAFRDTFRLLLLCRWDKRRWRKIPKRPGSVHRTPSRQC
Method in brief: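 CHRM1-CHO calcium-flux assay, antagonist mode. Cells were seeded 18 h, dye-loaded 1 h at 37 C and given compound for 5 min at RT, then acetylcholine was added at 50nM. FDSS fluorescence was read 3 min; 15 concentrations, three runs.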

[10] = target: Muscarinic acetylcholine receptor M1 (Homo sapiens) (UniProt P11229); assay: Cholinergic receptor muscarinic 1 (CHRM1) small molecule agonists, cell-based qHTS assay (AID 1963589); note: nearly all actives have a fitted effect of over 35% in size
Method in brief: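 CHO cells stably expressing human CHRM1 were loaded with calcium dye for 1 h at 37 C, then compound was added in agonist mode. Intracellular calcium fluorescence was followed kinetically at 1 s intervals. Fifteen concentrations were tested in three independent runs.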

[11] = cAMP Responsive Elements (CRE) small molecule agonists, cell-based qHTS assay (AID 1963590)
Method in brief: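 CRE-bla HEK 293T cells, 2,000/well in DMEM with 10% dialyzed FBS and 25 mM HEPES, pre-incubated 18 h at 37 C, then exposed to compound 3 h at 37 C. Beta-lactamase reporter read with LiveBLAzer B/G FRET substrate after 2 h at room temperature.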

[12] = cAMP Responsive Elements (CRE) small molecule antagonists, cell-based qHTS assay (AID 1963591; active = well fitted inhibition curve with a large enough effect in the signal ratio in the repeat runs, not every such curve was filed as active; the % refers to the signal ratio)
Method in brief: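 CRE-bla HEK293T cells plated 18 h, then given compound plus NKH477 at 0.25 uM final for 3 h at 37C. Beta-lactamase reporter read with LiveBLAzer B/G FRET substrate after 2 h at room temperature.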

[13] = target: Beta-2 adrenergic receptor (Homo sapiens) (UniProt P07550); assay: Adrenergic beta2 receptor (ADRB2) small molecule antagonists, cell-based qHTS assay (AID 1963592); note: nearly all actives have a fitted effect of over 50% in size; note: potency is the fitted concentration of half-maximal effect
Chain of Beta-2 adrenergic receptor (Homo sapiens) (P07550 whole entry, looked up): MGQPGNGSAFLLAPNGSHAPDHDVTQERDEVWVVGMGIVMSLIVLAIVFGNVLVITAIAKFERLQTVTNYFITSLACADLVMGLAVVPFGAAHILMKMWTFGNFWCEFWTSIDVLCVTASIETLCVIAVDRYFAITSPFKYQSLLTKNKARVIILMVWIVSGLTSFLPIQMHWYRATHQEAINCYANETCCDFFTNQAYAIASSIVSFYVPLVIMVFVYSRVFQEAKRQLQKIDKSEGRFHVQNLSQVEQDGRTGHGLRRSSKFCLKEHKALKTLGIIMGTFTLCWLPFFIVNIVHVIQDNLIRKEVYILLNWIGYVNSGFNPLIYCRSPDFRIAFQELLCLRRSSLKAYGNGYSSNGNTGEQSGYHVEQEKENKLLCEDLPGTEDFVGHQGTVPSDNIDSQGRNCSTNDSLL
Method in brief: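 Cells (CHO, stable ADRB2 overexpression) incubated 18-20hr at 37C; compounds added from DMSO; agonist mix (1nM isoproterenol, 100uM IBMX, 25uM Ro-20-1724) added; 0.5hr RT; d2-cAMP and anti-cAMP-cryptate added; 1hr RT; 665/615 nm read.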

[14] = target: Beta-2 adrenergic receptor (Homo sapiens) (UniProt P07550); assay: Adrenergic beta2 receptor (ADRB2) small molecule agonists, cell-based qHTS assay (AID 1963593);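 note: CHO cells stably overexpressing human ADRB2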
Method in brief: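 CHO cells stably over-expressing ADRB2 were plated overnight at 37C, then dosed with compounds plus a stimulation mix containing 100uM IBMX and 25uM Ro-20-1724 for 0.5hr at room temperature. cAMP was measured by HTRF competition, 1hr.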

[15] = target: D(2) dopamine receptor (Homo sapiens) (UniProt P14416); assay: Dopamine D2 receptor (DRD2) small molecule antagonists, cell-based qHTS assay (AID 1963595; active = well fitted inhibition curve with a large enough effect in the signal ratio in the repeat runs, with a control signal flat; the % refers to the signal ratio)
Chain of D(2) dopamine receptor (Homo sapiens) (P14416 whole entry, looked up): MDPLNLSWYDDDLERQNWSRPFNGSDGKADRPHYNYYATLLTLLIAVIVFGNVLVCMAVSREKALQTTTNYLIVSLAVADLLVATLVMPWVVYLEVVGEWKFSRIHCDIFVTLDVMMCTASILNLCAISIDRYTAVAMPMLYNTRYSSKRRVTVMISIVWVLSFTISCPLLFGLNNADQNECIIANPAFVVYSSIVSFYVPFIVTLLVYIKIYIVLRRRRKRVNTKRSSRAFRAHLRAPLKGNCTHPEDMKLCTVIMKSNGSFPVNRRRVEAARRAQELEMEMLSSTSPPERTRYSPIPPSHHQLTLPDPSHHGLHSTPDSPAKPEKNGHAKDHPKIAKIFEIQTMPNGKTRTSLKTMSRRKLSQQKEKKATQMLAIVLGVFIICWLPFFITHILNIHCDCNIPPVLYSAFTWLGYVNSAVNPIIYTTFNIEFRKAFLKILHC
Method in brief: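 HTRF cAMP read-out at 665 and 620 nm emission (340 nm excitation). Antagonist mode: compounds were tested against 12 nM quinpirole in DRD2-HEK293 cells, with 200 nM NKH477 raising cAMP and 0.1 mM Ro20-1724 blocking its breakdown.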

[16] = p53 small molecule agonists, cell-based qHTS assay with human liver microsomes: qHTS cell viability counter screen (AID 1963579); note: nearly all actives have a fitted effect of over 45% in size; note: potency is the fitted concentration of half-maximal effect
Method in brief: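 Metabolically activated exposure: compounds, human liver microsomes and NADPH (0.5 mg/mL final apiece) were added to p53RE-bla cells seeded 5 h earlier, left 16 h at 37 C, and then assessed for viability by CellTiter-Glo luminescence.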

[17] = target: D(2) dopamine receptor (Homo sapiens) (UniProt P14416); assay: Dopamine D2 receptor (DRD2) small molecule agonists, cell-based qHTS assay (AID 1963594); note: nearly all actives have a fitted effect of over 35% in size
Method in brief: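 HEK293 cells stably expressing human DRD2, pre-treated with PDE inhibitor Ro20-1724 (0.1 mM final) and compound 10 min at room temperature, then stimulated with NKH477 (200nM […]) for 30 min. cAMP read by HTRF (665/620 nm).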

[18] = p53 small molecule agonists, cell-based qHTS assay with human liver microsomes (AID 1963577);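 note: p53 response element beta-lactamase reporter cells with liver microsomes plus NADPH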
Method in brief: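 In this qHTS, p53 response-element beta-lactamase cells receive test compound together with a microsome/NADPH activating system (0.5 mg/mL final each) and are incubated 16 h at 37 C before LiveBLAzer fluorescence detection.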

[19] = p53 small molecule agonists, cell-based qHTS assay with rat liver microsomes (AID 1963578)
Method in brief: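 Agonist mode in p53RE-bla reporter cells, with compounds co-incubated 16 h at 37 C alongside 0.5 mg/mL rat liver microsomes and 0.5 mg/mL NADPH (final), followed by a 2 h LiveBLAzer detection step.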

[20] = p53 small molecule agonists, cell-based qHTS assay (AID 1963582; active = well fitted activation curve with a large enough effect in the signal ratio in the repeat runs, not every such curve was filed as active; the % refers to the signal ratio)
Method in brief: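 p53RE-bla reporter cells, compounds added in DMSO after 5 h plating, incubated 16 h at 37 C. Beta-lactamase read via 2 h room-temperature LiveBLAzer B/G FRET substrate, fluorescence intensity.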

Measured: Potency

CC1(C)C(=O)N(Cl)C(=O)N1Br
not listed: [16] | [17] | [18] | [19] | [20]
inactive: all other assays above

CCCCCCCCCC[N+](C)(CCCCCCCCCC)CCC[Si](OC)(OC)OC
active: [1] 21.7 µM | [16] 36.3 µM
inactive: [2] | [3] | [4] | [7] | [8] | [9] | [10] | [13] | [17]

CCOc1ccc2c(c1)C(C)CC(C)(C)N2 (stereo unspecified)
not listed: [5] | [12] | [14] | [16] | [18] | [19] | [20]
inactive: all other assays above

Sc1nc(S)nc(S)n1
not listed: [4] | [9] | [20]
inactive: all other assays above

CN(C)CC[C@@H](c1ccc(Cl)cc1)c1ccccn1
inactive: [1] | [2] | [3] | [4] | [6] | [20] | [11] | [12] | [13] | [17]

CC(C)NC(=O)NC(C)C
not listed: [14] | [16] | [18] | [19] | [20]
inactive: all other assays above

COC(C)=O
not listed: [14] | [16] | [18] | [19] | [20]
inactive: all other assays above

O=S1(=O)N=C(O)c2ccccc21
not listed: [5] | [6] | [14] | [18] | [19] | [20]
inactive: all other assays above

CN(C)CCCCCCN(C)C
not listed: [5] | [6] | [16] | [18] | [19] | [20]
inactive: all other assays above

C/C=C/C=N/NC(=O)c1ccncc1
not listed: [5] | [6] | [11] | [12] | [17] | [18] | [19] | [20]
inactive: all other assays above

C=CCCCCCCC=C
not listed: [4] | [6] | [9] | [14]
inactive: all other assays above

CC(C)CCCCCCOC(=O)C1CCCCC1C(=O)OCCCCCCC(C)C (stereo unspecified)
not listed: [5] | [11] | [14] | [18] | [19] | [20]
inactive: all other assays above

Cc1[nH]nc2c1N=C(c1ccccc1Cl)c1cc([N+](=O)[O-])ccc1N2
inactive: [2] | [3] | [4] | [7] | [8] | [9] | [10] | [12] | [17]
active: [1] 24.3 µM | [13] 21.7 µM

O=[N+]([O-])c1ccc(O)c2ncccc12
not listed: [5] | [7] | [12] | [16] | [18] | [19]
inactive: all other assays above
